Inconclusive results are not listed. Entries that show only a call come without a potency. The source made the active and inactive calls. Calls come from the whole dose curve; as a rule, active = well fitted inhibition curve with a large enough effect; inconclusive = small, poorly fitted or top-dose-only effect; inactive = flat fitted curve, though single readings scatter.
Potency is the fitted concentration of half-maximal effect.

The nature of this assay: CHOP2 Reporter Counterscreen Assay for Inhibitors of Ubiquitin-specific Protease USP2a.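 Note: activated enterokinase alone at 50 pM in a cell-free format rather than USP2a or CHOP2; nearly all actives have a fitted effect of over 55% in size.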 As to conditions: purified enterokinase, fluorogenic substrate, 485/531 nm; series mostly up to 38.3 µM. The essentials:
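Fluorescence (485/531 nm) read 10 min after adding 25nM reporter substrate to 50 pM activated EK preincubated 30 min RT with compound; Tris pH 8.0/CaCl2/CHAPS buffer. Data normalized to buffer-alone inhibition; concentration-response curves fitted.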
(A counterscreen serves to expose hits that act by an unwanted route or on another target.)
In the case of `OCCN(Cc1ccccc1)c1ncnc2sccc12`, the Potency entry is “inactive”.
On to `COC(=O)c1c(NC(=O)c2cccnc2)sc(C)c1C`, for which the Potency result is “inactive”.
`C=CCn1c(N)c(C(=O)NCc2cccnc2)sc1=S`: the Potency entry was “inactive”.
With `Cc1ccc(C(=O)NCCCc2ccccc2)s1` the entry was “inactive”; with `CC(C)c1ccc(C2=C(O)c3ccccc3C(=O)C2=O)cc1`, “inactive”.
With `Cc1ccc(-c2ccc(CCC(=O)O)n2NC(=O)c2cccs2)cc1` the entry was “inactive”; with `O=C(Nc1cccc(-c2nn[nH]n2)c1)c1ccc(Br)s1`, 3.98 µM (active); with `Cc1csc(NC(=O)CCn2c(=O)sc3ccccc32)n1`, “inactive”.
With `Cc1ccc2[nH]c(C)c(CCNC(=O)c3cc4cc([N+](=O)[O-])ccc4oc3=O)c2c1` the entry was “inactive”; with `COc1ccc(NC(=O)C2CC(=O)OC2c2ccccc2)cc1` (stereo not given), “inactive”; with `O=C(COC(=O)c1ccc(F)c(S(=O)(=O)N2CCOCC2)c1)c1ccccc1`, “inactive”.
Consider `Cc1ccc2[nH]c(=O)c(COC(=O)c3ccccn3)cc2c1`, for which the Potency entry was “inactive”.
With `O=C(Cc1cc(=O)[nH]c(=O)[nH]1)NCC1CCCO1` (stereo not given) the entry was “inactive”; with `Cc1ccc(S(=O)(=O)Nc2ccccc2-c2ccccc2NS(=O)(=O)c2ccc(C)cc2)cc1`, “inactive”.
Consider `Cc1ccc(S(=O)(=O)N2CCOCC2)cc1NC(=O)CN1C(=O)NC(C)(c2ccc(Cl)cc2Cl)C1=O` (stereo not given), for which the Potency entry was “inactive”.
With `CCc1ccccc1OCC(=O)Nc1ccc(N2CCCC2)cc1C`, the Potency is 10 µM (active).
The result for `COc1ccc(NC(=O)c2cc(-c3ccco3)nc3ccccc23)cc1S(=O)(=O)N1CCOCC1` reads 5.62 µM (active); that for `O=C(O)/C=C/c1ccc(S(=O)(=O)Nc2ccccc2C(=O)Nc2ccc(F)cc2)cc1`, “inactive”.
On to `Cn1c2ccccc2c2nnc(SC3CCOC3=O)nc21` (stereo not given), for which the Potency result was “inactive”.
The result for `C/C(=N/NC(=O)c1cc2ccccc2cc1O)C1C(=O)c2ccccc2C1=O` reads “inactive”.
With `CCOc1cccc(NC(=O)/C(C#N)=C\c2cn(CC(=O)O)c3ccccc23)c1`, the Potency entry was “inactive”.
Regarding `Cc1cc(C)c(NC(=O)C[N+](C)(C)CC(O)COc2cccc3ccccc23)c(C)c1` (stereo not given), the Potency entry was “inactive”.
Take `C#CCOCCOCCOCCNc1nc(N2CCN(C(=O)CCCCCCCCCCNC(=O)[C@H]([C@@H](C)CC)n3cc(CCCCCN)nn3)CC2)nc(N2CCN(C(=O)CCCCCCCCCCNC(=O)[C@H](CCCCN)n3cc(CCCC(=O)O)nn3)CC2)n1`: the Potency was 7.94 µM (active).
The result for `FC(F)(F)C1=Nc2cccc3cccc(c23)N1` reads “inactive”; that for `CSCC[C@H](NC(=O)C1CCN(S(=O)(=O)c2ccc(C)cc2)CC1)C(=O)NCc1ccco1`, “inactive”; that for `COc1ccc(OC)c(Nc2ccc(Nc3cc(OC)ccc3OC)nn2)c1`, “inactive”.
The result for `O=C(COc1ccccc1)NCc1nnc(SCC(=O)Nc2nccs2)n1-c1ccccc1` reads “inactive”; that for `O=c1oc2ccccc2n1Cn1c(=O)oc2ccccc21`, “inactive”.
With `O=C(CSc1nc2ccccc2[nH]1)Nc1ccc2c(c1)OCCO2` the entry was “inactive”; with `O=C(c1ccccc1)N1CCN(C2C3CC4CC(C3)CC2C4)CC1` (stereo not given), “inactive”; with `Cc1c(O)c(CN2CCCC2)cc2c3c(c(=O)oc12)CCC3`, “inactive”.
On to `O=C(CCCN1C(=O)/C(=C\c2ccco2)SC1=S)Nc1ccc(O)cc1C(=O)O`, for which the Potency is 12.6 µM (active).
The result for `Cc1cccc(-c2nnc3n2N=C(c2ccc(Br)cc2)CS3)c1` reads “inactive”; that for `O=C(CSc1ccc2nnc(-c3cccc(F)c3)n2n1)N1CCCc2ccccc21`, “inactive”.
`S=c1[nH]nc(-c2cc(-c3ccco3)[nH]n2)n1-c1cccc2ccccc12`: the Potency entry is “inactive”.
With `COc1cccc(/C=N/n2c(SC)nnc2-c2ccccc2)c1O` the entry was “inactive”.
The result for `CC1CCCCN1CCNC(=O)c1cnn2ccccc12` (stereo not given) reads “inactive”.
For `c1coc(CNc2nc(-c3cccs3)cs2)c1`, the Potency entry is “inactive”.
As to `O=C(CSc1nnc(SCc2ccccc2)s1)N/N=C/c1c[nH]c2ccccc12`, the Potency entry is “inactive”.
For `COc1cc(C(=O)OCC(=O)Nc2c(F)c(F)c(F)c(F)c2F)cc(OC)c1OC`, the Potency result is “inactive”.

Source of the values: PubChem BioAssay AID493169 (National Center for Advancing Translational Sciences (NCATS), 2011).
